Our source for the inhibition values is PubChem BioAssay AID2732 (Emory University Molecular Libraries Screening Center, 2010).

Structures are written as SMILES. In all, about 220,000 compounds went through this assay and about 8,200 (3.7%) were called active. The entries come from a sample that favours actives as a whole. Values without a mark were called inactive.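 The calls were made as follows: active = compounds that reduced the stress-induced luciferase reporter signal by more than about 70% of percent inhibition (limit read from the data); inactive = the rest.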

The assay can be described thus: blockers of ER-stress CHOP reporter expression – cell-based, unfolded protein response, luciferase reporter, primary screen (AID 2732).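 Also: 0% = tunicamycin plus vehicle and 100% = wells without tunicamycin.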 As to conditions: CHO-K1 CHOP-promoter luciferase, tunicamycin-induced, 15-18 h; at 10 µM; active compounds read high. Background: In a reporter assay the amount or activity of a reporter protein is the signal.
`CC(=O)Nc1nc2c(s1)C(=O)NCC(C)(C)C2`: the inhibition (in general, the drop in the measured response relative to a control, in per cent) was 12.8%.

As for `O=C(NC(=S)Nc1ccc2oc(=O)ccc2c1)c1ccc(-c2cccc(Cl)c2Cl)o1`, the inhibition is 80.2% (active).

In the case of `CCS(=O)(=O)c1cc([N+](=O)[O-])c(Sc2ccccc2N)s1`, the inhibition was -0.04%.

As to `CCOC(=O)NNC(=O)c1ccc(Cl)cc1`, the inhibition was -19.9%.

Turning to `NNC(=O)c1oc2nc(-c3ccccc3)cc(-c3ccco3)c2c1N`, the inhibition is -41.2%.

For `O=C(O)CC12CC3CC(C1)CC(n1ncc(NCc4ccc(F)cc4)c(Cl)c1=O)(C3)C2`, the inhibition is -5.94%.

`O=C(CCc1ccccc1)NNc1ccc(F)cc1`: the inhibition is 4.92%.

On to `CC(C)(C)NC(=O)NCc1ccco1`, for which the inhibition is 6.03%.

As for `O=C(Nc1nnc(COc2ccccc2)s1)Nc1ccccc1F`, the inhibition is 96.7% (active).

In the case of `O=C(Nc1sc2c(c1-c1nc3ccccc3[nH]1)CCCC2)C1CC1`, the inhibition is 80.4% (active).

With `COc1ccc(S(=O)(=O)N(CC(=O)N/N=C/c2ccccc2C(=O)O)c2ccccc2OC)cc1`, the inhibition is -10.7%.

Take `O=C1CCC(=O)N1c1ccc(NCCc2ccccc2F)c([N+](=O)[O-])c1`: the inhibition is 20%.

`Cn1nc(C(F)(F)F)cc1C(=O)O`: the inhibition is 13.6%.

With `Cc1cc(C)c2cc(CN(Cc3nnnn3Cc3ccc(F)cc3)C3CCCC3)c(=O)[nH]c2c1`, the inhibition is 8.91%.

As for `CC(=O)Nc1ccc(S(=O)(=O)N2CCN(CCCOc3cc(C)ccc3C)CC2)cc1`, the inhibition is 71.1% (active).

As for `Nc1nc(SCCOc2ccccc2)n[nH]1`, the inhibition was -32%.

For the compound `CCCCSc1nnc2c(n1)OC=Nc1ccccc1-2`, the inhibition was -26.6%.

In the case of `NC(=O)C1(N2CCCCC2)CCN(C(=O)c2ccc(C#Cc3ccccc3)o2)CC1`, the inhibition was 78.8% (active).

For `CC(NC(=O)C(=O)Nc1nccs1)c1ccccc1` (centres undefined), the inhibition is 24.1%.

As for `O=C(NCc1ccc2c(c1)OCO2)c1sccc1Br`, the inhibition was 8.42%.

Consider `O=C(Nc1ncc2c(n1)CC(c1ccco1)CC2=O)c1ccc(Cl)cc1` (centres undefined), for which the inhibition is 33.8%.

`Oc1ccc(/C=N/NC2=NCCCCC2)c(O)c1`: the inhibition was -12.1%.

For `CCN(C(=O)COC(=O)c1ccc(COc2ccc3c(C)cc(=O)oc3c2)cc1)C1CCS(=O)(=O)C1` (centres undefined), the inhibition was -17.9%.

Consider `CCOC(=O)c1c(C)oc(C)c(C(=O)OCC)c1=O`, for which the inhibition was 1.84%.

`C/C(=N\NC(=S)NCc1ccccc1)c1ccc(Cl)cc1`: the inhibition is 16.1%.

Turning to `COc1ccc(S(=O)(=O)Nc2ccc(O)c(Sc3nc4ccccc4s3)c2)cc1`, the inhibition was 13.3%.

Consider `CCc1nnc(NC(=O)c2cccc(S(=O)(=O)N(C)c3ccc(OC)cc3)c2)s1`, for which the inhibition was 28.5%.

Take `Cc1cc(C)n(C(=O)c2ccc(S(=O)(=O)N3CCCC3)cc2)n1`: the inhibition is 13%.

In the case of `CC(/C=C/c1ccco1)=N/NC(=O)C1COc2ccccc2O1` (centres undefined), the inhibition was 0.12%.

`C=CCOC(=O)C1=C(C)NC(C)=C(C(=O)OCC=C)C1c1cccs1`: the inhibition was 86.8% (active).

Consider `O=C(c1[nH]ncc1-c1ccc(Cl)cc1)C1CO1` (centres undefined), for which the inhibition was -97.8%.

As for `COc1ccc(-c2nc(CS(=O)CC(=O)NCc3ccccn3)c(C)o2)cc1` (centres undefined), the inhibition was 7.53%.

For `CCc1ccccc1NC(=O)CSc1nnc(CCNC(=O)OC(C)(C)C)o1`, the inhibition is 15.9%.

Take `COc1cccc(/C=N/Nc2ncc(C(F)(F)F)cc2Cl)c1O`: the inhibition is 46.9%.

Take `COc1ccc(CNC(=O)C(Cc2ccccc2)n2cccc2)cc1` (centres undefined): the inhibition was 9.45%.

As for `CNc1nc(Nc2ccc(C)c(Cl)c2)nc(N)c1[N+](=O)[O-]`, the inhibition was 81.6% (active).

With `CN(c1ccccn1)c1ncnc2[nH]ncc12`, the inhibition is 16.3%.

With `NC1=NC(=O)C(Cc2cccc(Cl)c2Cl)S1` (centres undefined), the inhibition was -11.3%.

On to `Cn1c(=O)c2c(-c3cccc(Br)c3)c(C#N)c(N)nc2n(C)c1=O`, for which the inhibition was 3.49%.

With `Cc1ccc(-n2nc(C)c(/C=N/NC(=O)c3cccs3)c2Cl)cc1`, the inhibition was 99.7% (active).

In the case of `O=C(O)C1CC=CCC1C(=O)Nc1ccccc1C(=O)N1CCN(c2ccccc2)CC1` (centres undefined), the inhibition is 12.7%.

In the case of `Cc1ccc(C(=O)N2CCCC(c3ccccc3)=N2)cc1`, the inhibition is 78.5% (active).

For `NC(=O)NC(=O)CSc1nc2cc([N+](=O)[O-])ccc2n1-c1cccc(C(F)(F)F)c1`, the inhibition was 76.3% (active).

As to `O=C(Nc1ccc(Br)cn1)C1CCN(S(=O)(=O)c2cccs2)CC1`, the inhibition was 42.9%.

For the compound `C=CCN(CC=C)S(=O)(=O)c1ccc(C(=O)Nc2sc3c(c2C(N)=O)CCCCC3)cc1`, the inhibition was 41%.

Turning to `COc1ccc(-c2nc(CS(=O)CC(=O)N3CCc4ccccc4C3)c(C)o2)cc1` (centres undefined), the inhibition is 86.5% (active).

Regarding `CC(C)(C)n1cnnc1Sc1ccc([N+](=O)[O-])cn1`, the inhibition is 12.9%.

With `CN(C)/C=C(/C(=O)c1ccc(Cl)c(Cl)c1)c1nnnn1-c1ccccc1`, the inhibition is -4.76%.

For the compound `Cc1cccc(NC(=O)Nc2cccc(Oc3c(F)c(F)c(F)c(F)c3F)c2)c1`, the inhibition is 97.1% (active).

For `O=C(COC(=O)c1ccc(F)cc1)Nc1nc2ccc([N+](=O)[O-])cc2s1`, the inhibition is 7.2%.

As for `Clc1ccc(Nc2nc(-c3cccs3)cs2)nc1`, the inhibition is 99.5% (active).

With `Brc1ccc(-c2n(-c3ccccn3)c3ccccc3[n+]2-c2ccccn2)cc1`, the inhibition is 24.6%.

Regarding `C=CCn1c(N)c(C(=O)OCC(C)C)c2nc3ccccc3nc21`, the inhibition is 18%.

For the compound `CCNc1nc(NCC)nc(N(C)n2cnnc2)n1`, the inhibition was 2.32%.

Turning to `O=C(Nc1ccccc1N1CCN(C(=O)c2ccccc2)CC1)c1ccc2c(c1)OCO2`, the inhibition was 40%.

On to `COc1ccc(/C=C/C(=O)Nc2ccc3c(c2)OCCO3)cc1OC`, for which the inhibition was -1%.

Turning to `CCc1cccc(CC)c1NC(=S)Nc1ccc2cn[nH]c2c1`, the inhibition was 22.1%.

For `Oc1ccc2ccccc2c1N=Nc1nccs1`, the inhibition was -57.9%.

`O=[N+]([O-])c1ccc2c(c1)C(O)n1nc(-c3ccccc3)nc1S2` (centres undefined): the inhibition was 37.2%.

As to `c1ccc(Nc2nc(-c3ccncc3)cs2)nc1`, the inhibition was 56.5%.

Regarding `CCOC(=O)c1sc(=S)n(-c2cccc(OC)c2)c1N`, the inhibition was 7.44%.

With `COc1ccc(N(Cc2ccccc2)S(=O)(=O)c2cccc(C(=O)O)c2)cc1`, the inhibition is 3.03%.

With `CCOC(=O)COc1ccc([N+](=O)[O-])cc1`, the inhibition was 3.34%.

As to `C/C(=N\NC(=O)CC(C)C)c1c(C(F)(F)F)[nH]n(-c2nc3ccccc3s2)c1=O`, the inhibition is -21.3%.

For `CC(=O)N1CC[n+]2c(-c3ccc([N+](=O)[O-])cc3)csc21`, the inhibition was -3.95%.

With `COc1ccccc1N(C)S(=O)(=O)c1ccc(C(=O)NC2CCCCCC2)cc1`, the inhibition is 19.2%.

As for `Clc1ccc(C[n+]2cc(-c3ccccc3)n3c2CCC3)cc1`, the inhibition was 9.23%.

For the compound `COc1ccc(CC(=O)NC(C)CCc2ccccc2)cc1` (centres undefined), the inhibition is -12.2%.

Turning to `Nc1nnn(CC(=O)N/N=C/c2ccc(O)cc2)n1`, the inhibition was -8.23%.

As to `Cc1cccc(-n2c(C)cc(/C=N\NC(=O)c3cccs3)c2C)c1`, the inhibition is 13.8%.

On to `CCOC(=O)N1CCN(C(=O)CSc2nc(C)nc3c2c(=O)n(C)c(=O)n3C)CC1`, for which the inhibition was 28.2%.

As for `O=c1c2ccccc2c(-c2ccccc2)nn1Cc1ccccc1`, the inhibition was 43.8%.

For `CC(C)c1ccc(NC(=S)NC2CC3C=CC2C3)cc1` (centres undefined), the inhibition is 51.2%.

With `O=c1ccnc(Nc2ccc(Cl)cc2)[nH]1`, the inhibition is -1.5%.

On to `Cc1c(NC(=O)CN2C(=O)C(=O)N(Cc3ccccc3)C2=O)c(=O)n(-c2ccccc2)n1C`, for which the inhibition is -4.43%.

Regarding `CCc1nc2sc3c(Cl)ncnc3c2c2c1CCCC2`, the inhibition is -17.1%.

Take `O=S(=O)(Nc1ccc(OC(F)(F)F)cc1)c1cccc2nonc12`: the inhibition is -2.82%.

Regarding `CC(C)Oc1ccc(CCC(=O)NNC(=S)NCc2ccccc2)cc1`, the inhibition is 6.72%.

As to `CCOc1cc(C)c(Cl)cc1S(=O)(=O)n1nnc2ccccc21`, the inhibition was 73.7% (active).

As to `CC(C)(C)C(=O)Cn1c(NCCO)nc2ccccc21`, the inhibition was 9.85%.

For the compound `CC1CC2=C(CC1/C=N/NC(N)=S)C(C)(C)CCC2` (centres undefined), the inhibition was 89.8% (active).

Consider `NC(=O)c1ccc(CN2CCC(Cc3ccccc3)CC2)cc1`, for which the inhibition was -9.98%.

Take `CCn1c2ccccc2c2cc(NC(=O)CNC)ccc21`: the inhibition was 5.95%.

`Cc1cc(C)nc(SCc2cn3c(C)cc(C)nc3n2)n1`: the inhibition was 19.4%.

With `Cc1ccc(N2NC(=O)/C(=C/C=C/c3ccco3)C2=O)cc1C`, the inhibition was 5.23%.

Regarding `CCC(C)Cn1c(O)cc2nn(-c3nc4ccccc4s3)c(=O)c-2c1C` (centres undefined), the inhibition is 83.7% (active).

With `O=C1OC(/C=C/c2ccccc2)=NC/1=C/c1ccco1`, the inhibition is 0.75%.

With `COc1ccc(-n2cnnc2SCC(=O)Nc2cccc([N+](=O)[O-])c2)cc1`, the inhibition was 5.96%.

In the case of `COc1ccc(-c2csc(Nc3ccccn3)n2)cc1`, the inhibition was -4.38%.

As to `CCOC(=O)C1=C(C)N=c2s/c(=C\C(=O)OC)c(=O)n2C1c1ccc(OC)cc1` (centres undefined), the inhibition was 89.2% (active).

Take `COc1ccc(C(=O)/C=C/Nc2ccccn2)cc1`: the inhibition was 73.5% (active).

For `O=C(N/N=C/c1ccco1)c1csc2c1CCCC2`, the inhibition was -20.7%.

Regarding `C=CCNc1scc(-c2ccccc2)[n+]1CC=C`, the inhibition is -28.4%.

Regarding `Cc1cc(C)cc(OCc2nnc(SCC(=O)Nc3ccccc3)o2)c1`, the inhibition is 91.5% (active).
